Measurements published in PubChem BioAssay (Tox21).
“And” between values parts separate entries of the source, which are not always exact repeats. Equal entries are not always repeated. Results filed as inconclusive are left out. Unmarked numbers belong to inactive results. The source made the active and inactive calls. Calls come from the whole dose curve; as a rule, active = well fitted activation curve with a large enough effect; inconclusive = small, poorly fitted or top-dose-only effect; inactive = flat fitted curve, though single readings scatter. Positions of bridges follow the written chain, without caps; N, C: chain ends. Non-standard residues stand in square brackets, D forms with d. Residues, ends and D or L forms follow the SMILES beside them. *: point of attachment. X1 = CC[C@@H](C)[C@@H](N)C1=N[C@H](C(=O)*)CS1; Dab(CH2SO3H) = N[C@@H](CCNCS(=O)(=O)O)C(=O)O; d(aIle) = CC[C@H](C)[C@@H](N)C(=O)O; X3 = CC[C@@H](C)CCCCC(=O)*; dOrn = NCCC[C@@H](N)C(=O)O; Dab = NCC[C@H](N)C(=O)O

assay: qHTS assay to identify small molecule phospholipidosis (PLD) inducers (AID 1259344); conditions: HepG2 phospholipidosis, LipidTOX Red imaging, 24 h; series mostly up to 38.3 µM; PLD induction: at the top concentration
Summary of the method: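 Read-out is LipidTOX Red fluorescence (ex 595/em 615) imaged in HepG2 cells after 24 h compound exposure at 37 C, with Hoechst nuclear counterstain (ex 352/em 461) allowing per-cell normalisation.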
% is set by controls: 0 for no effect and ±100 for the full control effect.

SMILES | PLD induction | Potency
CCCCN(CCCC)C(=S)[S-].CCCCN(CCCC)C(=S)[S-].[Zn+2] | -1.43% | –
N[C@H](CO)C(=O)O | 2.42% | –
CSCC[C@H](NC(=O)[C@H](Cc1ccc(OS(=O)(=O)O)cc1)NC(=O)[C@@H](N)CC(=O)O)C(=O)NCC(=O)N[C@@H](Cc1c[nH]c2ccccc12)C(=O)N[C@@H](CCSC)C(=O)N[C@@H](CC(=O)O)C(=O)N[C@@H](Cc1ccccc1)C(N)=O | – | inactive
CC[C@@H](C)CCCCC(=O)N[C@@H](CCNCS(=O)(=O)O)C(=O)N[C@H](C(=O)N[C@@H](CCNCS(=O)(=O)O)C(=O)N[C@H]1CCNC(=O)[C@H]([C@@H](C)O)NC(=O)[C@H](CCNCS(=O)(=O)O)NC(=O)[C@H](CCNCS(=O)(=O)O)NC(=O)[C@H](CC(C)C)NC(=O)[C@@H](CC(C)C)NC(=O)[C@H](CCNCS(=O)(=O)O)NC1=O)[C@@H](C)O (X3-[Dab(CH2SO3H)]T[Dab(CH2SO3H)][Dab][Dab(CH2SO3H)][dL]L[Dab(CH2SO3H)][Dab(CH2SO3H)]T; lactam 4-C) | 19.3% | –
NCCCC[C@H](NC(=O)[C@@H]1CCCN1C(=O)[C@@H]1CSSC[C@H](N)C(=O)N[C@@H](Cc2ccc(O)cc2)C(=O)N[C@@H](Cc2ccccc2)C(=O)N[C@@H](CCC(N)=O)C(=O)N[C@@H](CC(N)=O)C(=O)N1)C(=O)NCC(N)=O | – | inactive
NC(=O)CC[C@@H]1NC(=O)[C@H](Cc2ccccc2)NC(=O)[C@H](Cc2ccc(O)cc2)NC(=O)[C@@H](N)CSSC[C@@H](C(=O)N2CCC[C@H]2C(=O)N[C@@H](CCCN=C(N)N)C(=O)NCC(N)=O)NC(=O)[C@H](CC(N)=O)NC1=O | – | inactive
Nc1cc(Cl)c(NC2=NCCN2)c(Cl)c1 | -0.309% | –
O=S(=O)(O)CC(S)CS (stereo not given) | 0.379% | –
Oc1ccc(Cl)c2c1CCC2 | -0.3% | –
CN[C@@H]1[C@@H](O[C@H]2O[C@H](CO)[C@@H](N)[C@H](O)[C@H]2O)O[C@H]2C[C@@H](N)[C@@H](O[C@H]3[C@H](O)[C@@H](O)[C@H](N)C[C@@H]3N)O[C@@H]2[C@@H]1O | -1.15% [at 15.5 µM] | –
CC(C)CCC[C@@H](C)[C@H]1CC[C@H]2[C@@H]3CC[C@@H]4C[C@H](O)CC[C@]4(C)[C@H]3CC[C@]12C | 0.594% | –
CCCCCCCC[N+](C)(C)CCCCCCCC | – | inactive
NC[C@H]1O[C@H](O[C@H]2[C@H](O)[C@@H](O[C@H]3O[C@H](CO)[C@@H](O)[C@H](N)[C@H]3O)[C@H](N)C[C@@H]2N)[C@H](N)C[C@@H]1O | 3.03% [at 15.5 µM] | –
OCCCNc1ccccc1 | -0.547% | –
CCOC(=O)[C@H](CCc1ccccc1)N[C@@H](C)C(=O)N1[C@H](C(=O)O)C[C@H]2CCCC[C@@H]21 | – | inactive
CN(C)CCc1c[nH]c2ccc(Cn3cncn3)cc12 | -0.941% | –
O=P(O)(O)C(O)(Cn1ccnc1)P(=O)(O)O | -1.58% | –
O=C(O)c1ccccc1[O-].O=C(O)c1ccccc1[O-].[Zn+2] | -2.38% | –
COc1cc2c(cc1OC)[C@@H](Cc1cc(OC)c(OC)c(OC)c1)[N+](C)(CCCOC(=O)CC/C=C/CCC(=O)OCCC[N+]1(C)CCc3cc(OC)c(OC)cc3[C@H]1Cc1cc(OC)c(OC)c(OC)c1)CC2 (stereo not given in full) | – | inactive
CC(C)(COP(=O)(O)OP(=O)(O)OC[C@H]1O[C@@H](n2cnc3c(N)ncnc32)[C@H](O)[C@@H]1OP(=O)(O)O)C(O)C(=O)NCCC(=O)NCCS (stereo not given in full) | -0.705% | –

SMILES | PLD induction | Potency
CC(=O)OCC(=O)[C@@]1(O)CC[C@H]2[C@@H]3C[C@H](C)C4=CC(=O)C=C[C@]4(C)[C@H]3[C@@H](O)C[C@@]21C | -0.177% | –
CNCC(=O)N[C@@H](CCCN=C(N)N)C(=O)N[C@H](C(=O)N[C@@H](Cc1ccc(O)cc1)C(=O)N[C@H](C(=O)N[C@@H](Cc1cnc[nH]1)C(=O)N1CCC[C@H]1C(=O)N[C@@H](C)C(=O)O)C(C)C)C(C)C | 0.0608% | –
CC(C)[N+]1(C)[C@@H]2CC[C@H]1CC(OC(=O)C(CO)c1ccccc1)C2 (stereo not given in full) | – | inactive
NCCCC(=O)O | -1.08% | –
O=C(O)c1ccc(NC2OC[C@@H](O)[C@H](O)[C@H]2O)cc1 (stereo not given in full) | -0.158% | –
CO/N=C(\C(=O)N[C@@H]1C(=O)N2C(C(=O)O)=C(C[N+]3(C)CCCC3)CS[C@H]12)c1csc(N)n1 | 0.0622% | –
O=C1c2ccccc2-c2n[nH]c3cccc1c23 | -0.308% | –
CC[C@@H](C)[C@@H](N)C1=N[C@H](C(=O)N[C@@H](CC(C)C)C(=O)N[C@@H](CCC(=O)O)C(=O)N[C@@H](C(=O)N[C@@H]2CCCCNC(=O)[C@@H](CC(N)=O)NC(=O)[C@@H](CC(=O)O)NC(=O)[C@@H](Cc3cnc[nH]3)NC(=O)[C@@H](Cc3ccccc3)NC(=O)[C@@H]([C@H](C)CC)NC(=O)[C@@H](CCCN)NC2=O)[C@@H](C)CC)CS1 (X1-LE[d(aIle)][dK][dOrn][dI][dF][dH][dD][dN]; lactam 4-C) | – | inactive
CC[C@H](C)C(=O)O[C@H]1CCC=C2C=C[C@H](C)[C@H](CC[C@@H]3C[C@@H](O)CC(=O)O3)[C@H]21 | -1.65% | –
Cc1cc(-c2ccc(N=Nc3ccc4c(S(=O)(=O)O)cc(S(=O)(=O)O)c(N)c4c3O)c(C)c2)ccc1N=Nc1ccc2c(S(=O)(=O)O)cc(S(=O)(=O)O)c(N)c2c1O | – | inactive
Nc1c(CC(=O)O)cccc1C(=O)c1ccccc1 | -2.85% [at 7.66 µM] and -2.33% [at 7.66 µM] | –
Cc1cc(C(=O)NCCc2ccc(S(=O)(=O)NC(=O)NN3CCCCCC3)cc2)no1 | -0.0169% | –
NCC1CCC(C(=O)O)CC1 (stereo not given) | 2.82% [at 15.5 µM] | –
CCCCCCCCCCCCCCCCCC(=O)O | -0.834% | –
CC(=O)Oc1cc(C(F)(F)F)ccc1C(=O)O | -0.104% [at 15.5 µM] | –
Nc1nc(NC2CC2)c2ncn([C@@H]3C=C[C@@H](CO)C3)c2n1 | -0.759% | –
CCN1CCCC1CNC(=O)c1cc(S(=O)(=O)CC)ccc1OC (stereo not given) | – | inactive
NC(=O)[C@H]1O[C@@H](O)[C@H](O)[C@@H](O)[C@@H]1O | 0.14% | –
C=C(Nc1ccc(OCC)cc1)Nc1ccc(OCC)cc1 | 8.79% | –
C[N+]1(CCCCC[N+]2(C)CCCC2)CCCC1 | -0.372% | –
